Assay results reported in ChEMBL document CHEMBL3988442, “University of Dundee, Small-Polar-MMV Screening Library” (2021).
The campaign covered roughly 48,000 compounds. About 13,000 (27%) showed an effect of 50% or more. Some of the results follow.

Test system: Wolbachia pipientis
Assay: Anti-Wolbachia Cell-Based Screen
Format: functional
Parameters: scale not given: in the data most compounds retested in dose-response had high values
Settings: 5 µM

SMILES | Percent Effect
Cc1cc(N2CCCC(O)CC2)n2nc(C)c(C)c2n1 (configuration not stated) | -2.095%
NC(=O)c1csc(N2C[C@@H](CN3CCC(O)CC3)[C@@H](CO)C2)n1 | 99.75%
Cc1nc(C)c(C(=O)N2CCCc3c(F)ccc(F)c32)o1 | -4.238%
Cc1ncsc1CCn1ccnc1-c1cc2n(n1)CCCNC2 | -9.491%
CNS(=O)(=O)CC(=O)N1CC2(CCCC2)c2c(F)cccc21 | -10.56%
CN1CCc2ncc(CNc3cc(N(C)C)ncn3)n2CC1.O=C(O)C(F)(F)F | -9.651%
Cc1cccc(CO[C@@H]2C[C@H]3CN(C(=O)c4cnccn4)CCN3C2)n1 | -10.31%
Cn1ccnc1CN1CCN(CC(O)c2cccc(F)c2)CC1 (configuration not stated) | 1.006%
CC(C)N1CCC(CC(=O)NC[C@H]2CCc3ccccc3O2)CC1 | 10.1%
CS(=O)(=O)N1CCCC12CCCN(S(=O)(=O)c1ccc(F)c(F)c1)C2 (configuration not stated) | 90.35%
CCC(Nc1ncccn1)c1cccnc1 (configuration not stated) | 8.55%
O=C(c1cnc(O)cn1)N(Cc1ccsc1)CC1CCCO1 (configuration not stated) | -2.864%
COCCN1CCN(C(=O)C[C@@H]2C[C@@H](C(C)C)[C@H](CC#N)C=C2C)CC1 | 7.225%
Cc1cc(NC(=O)CSc2nc(=O)ccn2C(C)C)no1 | -5.923%
CC1(C)Cc2c(cnn2-c2cccc(F)c2)C(NC2CCSCC2)C1 (configuration not stated) | 7.076%
COc1ccc2cccc(CC(=O)NCCc3n[nH]c(=O)[nH]3)c2c1 | -7.606%
O=C(O)C(c1ccc2c(c1)OCO2)N1CCC(C(=O)N2CCCC2)CC1 (configuration not stated) | 0.296%
NC(=O)c1cnc(-c2ccccc2)nc1CCNC(=O)CN1CCCC1 | 124.4%
O=C(c1ccsc1)N1CCc2c(CN3CCCC3)n[nH]c2C1 | -0.6462%
Cc1nc(CN2C(=O)C[C@@H]3[C@@H]2CCN3S(=O)(=O)C2CC2)cs1 | 97.85%
CN1CC(c2ccccc2)CC12CCN(C(=O)c1cncc(Cl)c1)CC2 (configuration not stated) | 1.146%
Cn1c(-c2ccccc2Cl)nc2cc(C(=O)NCC3(C)COC3)cnc21 | 7.504%
Nc1nc(CCC(=O)N2C[C@H](c3ccccc3)[C@@H](N)C2)cs1 | -7.394%
O=C(CC1CCN(CCc2ccccc2)CC1)NC1CCOCC1 | 134.1%
CN(C)C[C@H]1OC[C@@H]2CCN(C(=O)c3cccn3C)C[C@@H]21.O=C(O)C(F)(F)F | -2.348%
CNc1nc(C)c(C(=O)NCC(C)(C)N2CCCCC2)s1 | 51.74%

SMILES | Percent Effect
Cc1nc(C)c(C(=O)N2CCc3nc4c(C)csc4c(=O)n3CC2)s1.Cl | 93.57%
CC(=O)c1ccc(S(=O)(=O)N2CCCC2CN2CCCC2)cc1 (configuration not stated) | -61.12%
COCc1ccc(C(=O)N2CCc3c(ncnc3N3CCOCC3)C2)o1 | -21.39%
CCC(NCc1ccccc1)c1ccccc1OCC(=O)NC (configuration not stated) | -0.2413%
NC(=O)[C@H]1CCCN(c2nccc(-c3c[nH]nc3-c3cccnc3)n2)C1 | 113.5%
CCCc1nc(CN2CCCC2Cn2cncn2)no1 (configuration not stated) | 115.4%
Cc1cncc(C(=O)N2Cc3ccccc3C3(CCN(C)CC3)C2)c1 | -5.03%
CNCc1nc(-c2ccc3c(c2)OCO3)c[nH]1.Cl.Cl | -0.9226%
Cc1cc(CN2CCc3nn(C)c(=O)cc3C2)on1 | 13.66%
COc1ccc2c(c1)[C@@H](CCNC(C)=O)CC(C)(C)O2 | 118.9%
Cc1cc(S(=O)(=O)NCc2cccc(C(=O)N3CCCC3)c2)c(C)s1 | 10.27%
CCC(=O)N1CCCC(c2cc(Nc3ncccn3)nc(C)n2)C1 (configuration not stated) | -9.589%
COc1ccccc1C(C)Nc1ncc(C(N)=O)cc1Cl (configuration not stated) | 2.47%
CC(=O)c1c(F)cccc1NC1CCN(C(=O)C2CCCCC2)CC1 | 1.543%
CN(Cc1cccnc1)C[C@H]1CC[C@@H](Cc2ccc3c(cnn3C)c2)O1 | -1.235%
CCOc1ccc(OCc2nccc(-c3cc(C(=O)O)ccn3)n2)cc1 | -79.36%
CC(Cn1cccn1)NC(=O)Nc1ccc(N2CCCC2)nc1 (configuration not stated) | -16.81%
O=C(NCCCn1cncn1)c1ccc(-c2ccco2)[nH]c1=O | 2.326%
CCC(=O)Nc1cccc(OCC(=O)N[C@@H]2C[C@H]3CC[C@@H]2C3)c1 | 110%
O=C1N(CC2CC2)C(c2c[nH]nc2-c2cccnc2)NC12CCCC2 (configuration not stated) | 1.582%
NCC1CCN(c2cnn(CCCn3cccn3)c(=O)c2)CC1 | 3.68%
O=C(CN1CCCS1(=O)=O)Nc1cccc(COC2CCCCC2)c1 | 13.44%
CC(NC(=O)NCCCn1cncn1)c1ccc2c(c1)OCCO2 (configuration not stated) | 5.809%
Cc1cccc(N2CCN(C(=O)CN3CCN(CCO)CC3)CC2)c1 | -11.5%
CCN1Cc2cc(F)ccc2N(C(C)=O)CCC1=O | 105.8%
CC(C)N(CCS(C)(=O)=O)Cc1csc(-c2ccccc2F)n1 | -5.187%

SMILES | Percent Effect
CC(=O)Nc1nc(C(=O)N2CCCCC2Cn2cc(C)cn2)cs1 (configuration not stated) | 67.59%
c1ccc(-c2nnc3sc(CCN4CCCC4)nn23)cc1 | 117%
CNC(=O)c1cc2c(nc1N(C)C)CCN(c1ncc(F)cn1)CC2.O=C(O)C(F)(F)F | 86.67%
COc1ccc(OC)c(C2C3=C(COC3=O)Nc3[nH]nc(C)c32)c1 (configuration not stated) | 5.984%
OCC1(CNC2CCc3cc4c(cc32)OCCO4)CC1 (configuration not stated) | -8.17%
Cn1nnc2c1C(COCc1ccccn1)CN(C(=O)c1cccs1)C2.O=C(O)C(F)(F)F (configuration not stated) | -3.747%
CCN(Cc1cccc(C(=O)Nc2c(C)cnn2C)c1)[C@H]1COC[C@@H]1O | 2.472%
Cc1nc(N(C)C)ncc1C(=O)NCCc1csc(-c2cnccn2)n1 | -3.2%
Cc1cc(C)n(Cc2ccc(-c3noc(C(=O)NCCO)n3)cc2)n1 | 112.8%
COCCN1C(=O)[C@]2(CC[C@@H]3CN(S(=O)(=O)CC(C)C)C[C@@H]32)N=C1C | -14.47%
Cc1noc(C)c1-c1cccc(CC2CCN(C(=O)c3cscn3)C2)n1 (configuration not stated) | 131.4%
CC(C)COC(=O)N1CC(=O)N(Cc2ccco2)CC(O)C1 (configuration not stated) | 111.6%
CC(C)c1nnc(NC(=O)NCc2ccnc(N(C)C)c2)s1 | -3.838%
CCCc1cncnc1N1CCC(NCCc2nc(O)cc(O)n2)CC1 | 12.44%
Cn1cc(C2CC(=O)NC23CCN(C(=O)c2cccnc2)CC3)cn1.O=C(O)C(F)(F)F (configuration not stated) | 11.55%
CN1CCO[C@@H]2CN(S(=O)(=O)c3ccccc3)C[C@@H]2C1.O=C(O)C(F)(F)F | 98.27%
COc1ccccc1C(=O)Nc1ccc(OC2CCN(C)CC2)cc1 | -27.65%
CN(C)C(=O)NC1COC2(CCN(Cc3ccc(Cl)c(F)c3)CC2)C1.O=C(O)C(F)(F)F (configuration not stated) | 5.668%
Cc1cnn(CC2CN(c3cnc4ccccc4n3)CCO2)c1 (configuration not stated) | -7.583%
Cl.O=C1NCCCCC1NCc1csc(-c2ccc(F)cc2)n1 (configuration not stated) | -5.681%
CC(C)(Cn1cnc(-c2ccccc2)c1-c1ccco1)N1CCOCC1 | 0.7687%
Cc1cnc(N2CCCOC(CN3CCCCC3)C2)nc1 (configuration not stated) | -5.032%
Cc1cc(C(=O)N2CCCC2)ccc1NCC(=O)N1CCCCC1C (configuration not stated) | 98.59%
Cc1nc(O)c2nnn(C[C@H]3CCCN3C(=O)C(C)(C)C)c2n1 | 2.685%
CCOCC1CCN(C(=O)C(c2c(F)cccc2F)N(C)C)CC1 (configuration not stated) | -13.66%
CCS(=O)(=O)N1CCC2(CC(=O)N(c3ccc4c(c3)OCO4)C2)C1 (configuration not stated) | -0.7388%

SMILES | Percent Effect
CCCS(=O)(=O)NCc1cccnc1Oc1ccc(C)c(F)c1F | -1.189%
CNC(=O)CCc1cc(C2CCCCN2C)nc(C)n1 (configuration not stated) | 129.2%
Cc1cc(N2CC[C@H](O)C2)n2nc(C)c(C)c2n1 | -7.079%
CCn1nc(C(C)C)cc1C(=O)NCC1CCCN(c2ccccn2)C1 (configuration not stated) | 125%
COc1ccc(C)cc1CN1CCN(Cc2nccn2C)CC1 | -6.315%
N#Cc1ccc(N2CCCC(CO)(CCOc3ccccc3)C2)nc1 (configuration not stated) | -8.429%
O=C(CN1C(=O)CCNC1=O)N1CCC2(CCc3ccccc32)CC1 | -1.469%
CCC(=O)CNC(=O)CCn1nc2ccccn2c1=O | -17.3%
c1ccc(CCCn2ccnc2-c2cn(C3CCNCC3)nn2)nc1 | 103.3%
Cc1nn(C)c(C)c1C1CCCN1CCCC#N (configuration not stated) | 2.05%
NC(=O)CN1CCCN(C(=O)c2ccc(SC(F)F)cc2)CC1 | 104.9%
COc1cc(C(=O)N2CC[C@@H](NC(=O)c3ccccn3)[C@H](O)C2)ccn1 | -8.714%
Cc1ccc(CN2CCn3c(COc4cccnc4)cnc3C2C)o1.O=C(O)C(F)(F)F.O=C(O)C(F)(F)F (configuration not stated) | 105.5%
O=C(NCc1cnc2n1CCN(CC1CC1)CC2)C1CCC1 | 16.9%
CCCn1ncnc1C(C)NC(=O)C1CCN(C(=O)C2CC2)CC1 (configuration not stated) | -8.242%
COCC(=O)N1CCN(S(=O)(=O)c2cccs2)[C@H]2CS(=O)(=O)C[C@H]21 | 101.1%
CC1CN(C(=O)NCc2cccc(C#N)c2)CCN1CC(F)(F)F (configuration not stated) | -8.516%
O=C(O)C(F)(F)F.O=C1[C@H]2CN(C3CCOCC3)C[C@H]2CN1Cc1cccc(F)c1 | -0.9945%
Cc1cc(Br)oc1C(=O)N1CCN(CC(N)=O)CC1 | -14.01%
CC(NCc1cnc(C2CCC2)s1)c1cccc(-n2ccnc2)c1 (configuration not stated) | -10.94%
COc1cccc2c1OCC(NC(=O)NCCC(N)=O)C2 (configuration not stated) | 107.1%
CC(C)CCn1cc(C(C(=O)O)N2CCC(N3CCSCC3)CC2)cn1 (configuration not stated) | 123.7%
Cc1cnc(CN2CCCC(c3cc(C(F)(F)F)[nH]n3)C2)cn1 (configuration not stated) | -5.55%
Cc1ccc2cc(C(=O)N3CCN(S(C)(=O)=O)CC3)[nH]c2c1 | -2.597%
